As usually defined, the AC50 is the midpoint of the concentration-response curve, whichever way the signal moves.

Structures are written as SMILES. Results filed as inconclusive are left out. Active and inactive are the calls of the source. The calls were made as follows: active = hit-call score of the fitted dose curve at least 0.9, where 1 is the maximum; inconclusive = response in the unintended direction; inactive = score below 0.9.

The test can be described thus: STM_H9_OrnCyssISnorm_ratio: Stemina devTOX quickPredict H9 human embryonic stem cell (hESC)-based Assay for Ornithine (ORN):Cystine (CYSS) Ratio (AID 2283714). How it is done:
STM_H9_secretome utilizes undifferentiated H9 cells to measure relative changes in two metabolites, ornithine (ORN) and cystine (CYSS) in the secretome, targeting a critical drop in the ORN/CYSS ratio as a biomarker for developmental toxicity.STM_H9_OrnCyssISnorm_ratio is one of 10 components calculated in the STM_H9_secretome assay. It is the ratio value of OrnISnorm_perc to CyssISnorm_perc.Data from the assay component STM_H9_OrnCyssISnorm_ratio was analyzed at the assay endpoint STM_H9_OrnCyssISnorm_ratio in the positive analysis fitting direction relative to DMSO as the negative control and baseline of activity. Using a type of binding reporter, gain or loss-of-signal activity can be used to understand relative metabolite change.
H9 hESCs maintained in a pluripotent state were exposed to test compound for 72h with chemical replenishment with media replacement every 24h. Cell-conditioned media from the final 24-h treatment period was collected for analysis of the targeted biomarker, and cell viability of the corresponding cell layer was assessed. The chemical library was tested in blinded fashion. Each test plate included 1uM Methotrexate (MTX; Selleck Chemicals, Houston, Texas) as a positive reference, 5 nM MTX as a negative reference, 0.1% DMSO as the neutral (vehicle) control, and sample-level media blanks.H9 cell-conditioned media from the final 24-h treatment period was collected for analysis of the targeted biomarker and cell viability was measured from the corresponding cell layer. Cell viability was measured using the CellTiter-Fluor assay (Promega, Madison, Wisconsin) based on proteolytic cleavage of a substrate to fluorescent signal proportional to the number of living cells. The cell viability Relative Fluorescence Unit (RFU) was background corrected and normalized to mean RFU of the neutral control (0.1% DMSO). The collected H9-cell-conditioned media samples were processed for targeted biomarker analysis as described (Palmer et al., 2013). Briefly, spent media samples were deproteinized (40% acetonitrile) and processed for UPLC-HRMS. Data acquisition was performed using 4 separate UPLC-HRMS systems, consisting of an Agilent 1290 Infinity LC system (Agilent Technologies) interfaced with an Agilent high-resolution mass spectrometer (models G6520A, G6520B, G6530A, and G6224A). A Waters Acquity UPLC BEH Amide column (2.1mm x 50mm, 1.7lm particle size; Waters, Milford, Massachusetts) maintained at 40C was applied for separation of metabolites using a 6.5min solvent gradient with 0.1% formic acid in water and 0.1% formic acid in acetonitrile (1.0ml/min flow rate). Data were acquired using MassHunter Acquisition software (version B 04.00, Agilent Technologies). The extracted ion chromatogram (EIC) areas for ORN, CYSS, and their respective spike-in C13-standards were determined using the Agilent MassHunter Quantitative Analysis software, version B.05.00 or newer (Agilent Technologies), and data were normalized as described in Palmer et al. (2017).
Take `CCCCC(CC)COC(=O)c1ccccc1C(=O)OCC(CC)CCCC` (configuration not stated): the AC50 is 30.9 µM (active).

For `CCCCNC(=O)n1c(NC(=O)OC)nc2ccccc21`, the concentration at half-maximal activity (AC50) was 6.59 µM (active).

Regarding `CCON=C(CC)C1=C(O)CC(c2c(C)cc(C)cc2C)CC1=O` (configuration not stated), the result was inactive.

Regarding `CC(C)(C)c1ccc(CSc2cnn(C(C)(C)C)c(=O)c2Cl)cc1`, the half-maximal activity concentration (AC50) was 0.091 µM (active).

`COc1ccc(C(c2ccc(OC)cc2)C(Cl)(Cl)Cl)cc1`: the outcome was inactive.

With `CCCCOC(=O)c1ccccc1C(=O)OCCCC`, the AC50 was 56 µM (active).

For the compound `CON(C)C(=O)Nc1ccc(Cl)c(Cl)c1`, the AC50 is 71.7 µM (active).

For the compound `CO/C=C(/C(=O)OC)c1ccccc1Oc1cc(Oc2ccccc2C#N)ncn1`, the result was inactive.

As for `CC1COC(Cn2cncn2)(c2ccc(Oc3ccc(Cl)cc3)cc2Cl)O1` (configuration not stated), the AC50 is 3.88 µM (active).

For `OC(c1ccc(Cl)cc1)(c1cncnc1)c1ccccc1Cl` (configuration not stated), the concentration at half-maximal activity (AC50) was 77.7 µM (active).

For the compound `N#Cc1nn(-c2c(Cl)cc(C(F)(F)F)cc2Cl)c(N)c1S(=O)C(F)(F)F` (configuration not stated), the concentration at half-maximal activity (AC50) was 81.7 µM (active).

`CN(C)C(=S)SSC(=S)N(C)C`: the AC50 is 16.2 µM (active).

As for `COC(=O)N(OC)c1ccccc1COc1ccn(-c2ccc(Cl)cc2)n1`, the half-maximal activity concentration (AC50) is 0.806 µM (active).

As for `CCNc1nc(Cl)nc(NCC)n1`, the result was inactive.

Take `CCCC1COC(Cn2cncn2)(c2ccc(Cl)cc2Cl)O1` (configuration not stated): the AC50 is 57.5 µM (active).

Regarding `CCc1nn(C)c(C(=O)NCc2ccc(C(C)(C)C)cc2)c1Cl`, the AC50 is 1.55 µM (active).

Take `COC(=O)c1ccccc1C(=O)OC`: the outcome was inactive.

In the case of `CCOC(=O)CC(SP(=S)(OC)OC)C(=O)OCC` (configuration not stated), the AC50 was 80.9 µM (active).

As for `C#CCOS(=O)OC1CCCCC1Oc1ccc(C(C)(C)C)cc1` (configuration not stated), the AC50 is 2.89 µM (active).

On to `CCNc1nc(Cl)nc(NC(C)C)n1`, for which the AC50 is 50 µM (active).

With `C=CC1(C)OC(=O)N(c2cc(Cl)cc(Cl)c2)C1=O` (configuration not stated), the result was inactive.

With `COc1nc(NC(C)C)nc(NC(C)C)n1`, the half-maximal activity concentration (AC50) was 14.6 µM (active).

The values above are taken from PubChem BioAssay (EPA / NIEHS).
